Data on 36 molecules can be found in PubChem BioAssay (NCI).

Compounds without any hit were thinned out: in the full panel of roughly 79,000, 15% have a hit. Unmarked numbers belong to inactive results. Cut-off read from the data, not from the text of the source: active = growth inhibition above about 70%; inactive = the rest.

A short description of this assay: NCI Yeast Anticancer Drug Screen. Data for the bub3 strain (AID 167). The following applies: S. cerevisiae bub3 mutant strain, at 1.2 µM, stronger effect = higher value. In a few lines:
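Yeast carrying a defined mutation is treated with each compound, and growth is compared with that of vehicle-exposed cells to give inhibition.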
In the case of `C/C(=N\NC(=S)SCc1ccccc1)c1ccccn1`, the growth inhibition is 3%.
For `CC[C@@]1(O)C(=O)OCc2c1cc1n(c2=O)Cc2cc3c(N)cccc3nc2-1` the value was -28%; for `CN(C)c1ccc(Sc2ccc3nc(N)nc(N)c3c2)cc1`, -17%; for `CC(=O)OCCOCNC(=S)N/N=C(\C)c1cnccn1`, -18%.
With `COc1ccc(C2c3cc4c(cc3OC(C)(O)C2C)OCO4)c(OC)c1` (stereo unspecified) the figure was -4%; with `COc1cc(C2SCC(=O)N2c2ccc(-c3ccc(-n4c(-c5ccccc5)nc5ccccc5c4=O)cc3)cc2)cc(OC)c1OC` (stereo unspecified), -1%; with `COc1ccc(Br)c(C(=O)Sc2nnnn2-c2cccc(Cl)c2)c1`, 13%.
In the case of `O=C(NNc1ccnc2cc(Cl)ccc12)/C(=C\c1ccccc1Cl)NC(=O)c1ccccc1`, the growth inhibition is 0%.
Regarding `CSC(=S)Nc1cccc(C)n1`, the growth inhibition is -9%.
Consider `O=C(/C=C\c1ccc(Cl)cc1Cl)c1cccs1`, for which the growth inhibition is 10%.
For `COc1ccc(-c2cn(-c3ccc(I)cc3)c3ncnc(N)c23)cc1` the value was -2%.
With `CN(C)c1ccc(C(C#N)=C(C#N)C#N)cc1` the figure was -10%; with `COc1cc(/C=C2\CCc3ccccc3C2=O)cc(OC)c1OC`, -29%; with `CC(C)/C(Cl)=N\OC(=O)Nc1cccc(Cl)c1`, 1%.
For `NNC(=O)CCc1ccc2ccc3ccccc3c2c1` the value was -8%; for `COc1ccc(/C(C)=N/OC(=O)c2c(-c3ccccc3Cl)noc2C)cc1CN1CCOCC1`, -6%.
With `C=CC(C)(O)CCC1C(=C)C(O)CC2C(C)(C)CCCC12C` (stereo unspecified), the growth inhibition is -4%.
Take `S=C(Nc1ccc(Cl)c(Cl)c1)SCc1ccc2c(c1)OCO2`: the growth inhibition is -7%.
Consider `S=C(Nc1ccc(Cl)cc1)SC1CCCCC1`, for which the growth inhibition is -18%.
Turning to `Nc1nc(-c2cccnc2)cc(-c2cc(-c3cccnc3)nc(N)n2)n1`, the growth inhibition is 0%.
For `COC1=CC(=O)C2C(C1=O)C(c1ccc(Cl)cc1)[C@@H]2C` (stereo partly specified) the value was 24%; for `c1ccc(-c2nc3cccnc3s2)cc1`, -4%.
With `O=[N+]([O-])c1cc(CCl)ccc1CCl` the figure was -18%; with `COc1ccc(/C=C2\SC(=S)N(/C=C/c3nc4ccccc4[nH]c3=O)C2=O)cc1OC`, 4%; with `CCCN(CCC)CC(O)c1cc(-c2ccc(Cl)cc2)nc2c(C)c(Cl)ccc12` (stereo unspecified), -5%.
With `O=C(Nc1ccccc1)OCCc1ccc(Cl)c(Cl)c1` the figure was -1%.
Regarding `CC(O)C(O)C(O)C(/C=N\Nc1ccccc1)=N/Nc1ccccc1` (stereo unspecified), the growth inhibition was -3%.
With `C#CCCCc1ccccc1` the figure was -31%.
Turning to `CC(=O)Cc1ccc[cH-]1.[Fe+2].c1cc[cH-]c1`, the growth inhibition is -4%.
As for `Cc1cc(I)ccc1N`, the growth inhibition was 1%.
With `CC(C)(CN1CCCCC1)C(=O)CC(SCCS(=O)(=O)O)c1ccc(Br)cc1` (stereo unspecified) the figure was 1%; with `C[Si](C)(C)CNC(=O)OCc1ccccc1`, 4%.
For `CC(C(=O)N1C(=O)N(C(=O)[C@H](C)C(O)c2ccccc2)[C@H](c2ccccc2)[C@H]1c1ccccc1)[C@@H](O)c1ccccc1` (stereo partly specified) the value was -4%.
For `Oc1cccc2c(Cl)ccnc12` the value was 32%.
As for `O=C1C=CC(=C(c2ccccc2)c2ccccc2)c2ccccc21`, the growth inhibition is 0%.
With `S=C(S)NN1CCOCC1` the figure was 69%.
